Source: PubChem (National Center for Advancing Translational Sciences (NCATS))
Shown are actives, neighbours in structure and some others; about 22% of the full set was active somewhere.
LmPK inhibitor = qHTS Assay for Inhibitors of Leishmania Mexicana Pyruvate Kinase (LmPK). Potency, µM (titrated, usually from 57.5 µM), without a hit: top-dose activity change, negative = inhibition, most hits filed as inhibitors. purified LmPK, Kinase-Glo ATP luminescence, 1 h. AID 1721, 2009. actives 0.37% (n = 290,000); note: potency is the fitted concentration of half-maximal effect; % is set by controls: 0 for no effect and ±100 for the full control effect
Target sequence (Q27686 whole entry, looked up): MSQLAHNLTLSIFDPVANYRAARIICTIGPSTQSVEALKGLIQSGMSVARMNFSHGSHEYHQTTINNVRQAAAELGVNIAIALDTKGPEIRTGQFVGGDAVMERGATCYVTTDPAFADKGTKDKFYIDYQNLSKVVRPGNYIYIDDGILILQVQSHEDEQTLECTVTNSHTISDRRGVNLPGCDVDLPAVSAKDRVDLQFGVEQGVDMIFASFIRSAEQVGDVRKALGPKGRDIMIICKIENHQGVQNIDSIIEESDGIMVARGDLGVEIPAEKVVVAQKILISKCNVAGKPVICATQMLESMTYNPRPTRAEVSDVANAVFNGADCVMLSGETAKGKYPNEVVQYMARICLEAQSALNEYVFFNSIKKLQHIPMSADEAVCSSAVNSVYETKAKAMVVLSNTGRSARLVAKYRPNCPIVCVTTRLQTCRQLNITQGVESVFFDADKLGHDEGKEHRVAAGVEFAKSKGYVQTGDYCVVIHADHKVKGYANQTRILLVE
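qHTS format; LmPK 0.1 nM; substrates PEP 0.5 mM and ADP 0.1 mM. One-hour room-temperature incubation, then coupled luciferase luminescence; 0.5 nM enzyme wells mark activation.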
Pf growth 48h = Primary qHTS for delayed death inhibitors of the malarial parasite plastid, 48 hour incubation; actives 5.9% (n = 310,000); Potency, µM (titrated, usually from 28.7 µM), inactives show at the highest dose activity change, negative = inhibition, actives largely listed as inhibitors; P. falciparum luciferase growth in erythrocytes, 48 h; AID 504832, 2011; note: potency is the fitted concentration of half-maximal effect; % is set by controls: 0 for no effect and ±100 for the full control effect
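Compounds are pin-transferred into medium, infected erythrocytes (2% hematocrit, 0.1% parasitemia final) are added, and plates sit one parasite generation at 37 C in 5% CO2. Detection reagent is then added and luminescence measured.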
Shiga toxin inh = A qHTS for Small Molecule Inhibitors of Shiga Toxin. Vero cells, Shiga toxin protein synthesis inhibition reporter. inhibition, % at 38.7 µM. actives 9.2% (n = 290,000). AID 2315, 2010; in the data active = inhibition mostly above about 28%, no sharp cut-off; inactive = mostly below about 43%; note: 0% is about no effect
CHX counter = Cycloheximide Counterscreen for Small Molecule Inhibitors of Shiga Toxin; cell reporter, cycloheximide protein synthesis inhibition counterscreen; max response, %; actives 12% (n = 300,000); AID 2314, 2010; in the data active = max response mostly above about 13%, no sharp cut-off; inactive = mostly below about 14%; note: read at 38.3 µM for the half of the compounds with a filed dose; 0% is about no effect
Pf growth 96h = Primary qHTS for delayed death inhibitors of the malarial parasite plastid, 96 hour incubation. P. falciparum luciferase reporter growth, 96 h. Potency, µM (top dose mostly 28.7 µM), for inactives: at the highest dose activity change, negative = inhibition, actives largely listed as inhibitors. actives 6.9% (n = 320,000). AID 504834, 2011; note: potency is the fitted concentration of half-maximal effect; % is set by controls: 0 for no effect and ±100 for the full control effect
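P. falciparum expressing integrated firefly luciferase grown in erythrocytes (2% hematocrit, 0.05% parasitemia final) with compounds for 96 hours at 37 C, 5% CO2. Growth inhibition read as loss of luminescence after adding luciferase detection reagent.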
The depositor's hits bear a star. Unless noted, calls come from the whole dose curve; as a rule, active = well fitted inhibition curve with a large enough effect; inconclusive = small, poorly fitted or top-dose-only effect, or another doubt; inactive = no such curve, though single readings can be large or run the other way.

`Cc1ccccc1NC(=O)c1cnn(-c2ccccc2)c1C` gave LmPK inhibitor 3%, Pf growth 48h 81%, Shiga toxin inh 75*, CHX counter 42* and Pf growth 96h 472%.
For O=C(NCCCCNC(=O)c1ccc(F)cc1)c1ccc(F)cc1 the results were LmPK inhibitor -3%, Pf growth 48h 3%, Shiga toxin inh -8, CHX counter -4 and Pf growth 96h 2.6µM*.
Screening Cc1[nH]c2ccccc2c1/C=N/NC(=S)NC(C)C returned LmPK inhibitor 0%, Pf growth 48h -18%, Shiga toxin inh -11, CHX counter 12 and Pf growth 96h inconclusive.
`Cc1ccc(S(=O)(=O)Oc2ccc(C)cc2/C=N/N=C2\NC(=O)C(C)S2)cc1` (centres undefined) gave LmPK inhibitor -10%, Pf growth 48h 32%, Shiga toxin inh 73*, CHX counter 30* and Pf growth 96h inconclusive.
O=c1c2ccccc2nc2ccc(NCc3ccco3)nn12 was read as LmPK inhibitor 2%, Pf growth 48h 96%, Shiga toxin inh 56* and CHX counter 51*.
For Cc1ccc(CNC(=O)c2nnc(CS(=O)(=O)c3ccccc3)o2)cc1 the results were LmPK inhibitor -6%, Pf growth 48h inconclusive, Shiga toxin inh 10, CHX counter 1 and Pf growth 96h inconclusive.
`Cc1ccc(CC2SC(N)=NC2=O)cc1` (centres undefined) gave LmPK inhibitor 3%, Pf growth 48h 35%, Shiga toxin inh -8, CHX counter 4 and Pf growth 96h 62%.
For O=C(Nc1cccc(F)c1)C1CCN(C(=O)Cc2ccccc2)CC1 the results were LmPK inhibitor -4%, Pf growth 48h inconclusive, Shiga toxin inh -6, CHX counter -2 and Pf growth 96h inconclusive.
`Cc1cc(O)cc2c1C(c1ccc(F)cc1)CC1(CC(C)(C)NC(=S)N1)O2` (centres undefined) gave LmPK inhibitor 1%, Pf growth 48h inconclusive, Shiga toxin inh 8, CHX counter -8 and Pf growth 96h 30%.
`Cc1ccc(NC(=O)Cn2cc(C(F)(F)F)cc(Cl)c2=O)cc1Cl` gave LmPK inhibitor -1%, Pf growth 48h 20%, Shiga toxin inh 23, CHX counter -2 and Pf growth 96h 59%.
COc1ccccc1CN(Cc1cc2cc3c(cc2[nH]c1=O)OCCO3)Cc1nnnn1Cc1ccco1 was read as LmPK inhibitor 4%, Pf growth 48h inconclusive, Shiga toxin inh -13, CHX counter -2 and Pf growth 96h 1µM*.
COc1cc(/C=N/Nc2ncc(C(F)(F)F)cc2Cl)cc(OC)c1OC was read as LmPK inhibitor 5%, Pf growth 48h 4.7µM*, Shiga toxin inh 8, CHX counter -2 and Pf growth 96h inconclusive.
O=S(=O)(Nc1nc2c(s1)CCCC2)c1ccc2ccccc2c1 was read as LmPK inhibitor 9%, Pf growth 48h 5%, Shiga toxin inh -28 and CHX counter 1.
Screening CC1CCCN(c2ccc(C(=O)NCc3ccco3)cc2[N+](=O)[O-])C1 (centres undefined) returned LmPK inhibitor -4%, Pf growth 48h 4.1µM*, Shiga toxin inh 60*, CHX counter 7 and Pf growth 96h inconclusive.
`CCN1CCN(C(=O)c2cc(COc3c(C)cccc3C)on2)CC1` gave LmPK inhibitor 0%, Pf growth 48h 6%, Shiga toxin inh 5, CHX counter 19* and Pf growth 96h inconclusive.
Screening CCCN(CC(=O)Nc1ccccc1C)C(=O)c1ccc(C2SCCS2)cc1 returned Pf growth 48h -1% and Pf growth 96h 15%.
For C#Cc1ccc([C@@H]2C=C(C(=O)N3CCN(Cc4ccc5c(c4)OCO5)CC3)O[C@H](OCCCCO)C2)cc1 the results were LmPK inhibitor 6%, Pf growth 48h inconclusive, Shiga toxin inh -7, CHX counter 2 and Pf growth 96h 12µM*.
Screening COc1ccc(-c2csc3nc[nH]c(=O)c23)cc1 returned LmPK inhibitor -3%, Pf growth 48h 56%, Shiga toxin inh 18, CHX counter 2 and Pf growth 96h 45%.
For COc1ccc(N2CCN(c3ccc(NC(=O)NN)cc3)CC2)cc1 the results were LmPK inhibitor 0%, Pf growth 48h -25%, CHX counter -3 and Pf growth 96h 12µM*.
CC(C)(C)NC(=O)c1cccc(NC(=O)c2ccc(NC(=O)c3ccco3)cc2)c1 was read as LmPK inhibitor -3%, Pf growth 48h -31%, Shiga toxin inh -2, CHX counter -2 and Pf growth 96h 15%.
For O=C(O)COc1cccc(/C=C2/SC(=S)N(Cc3ccccc3)C2=O)c1 the results were LmPK inhibitor -1%, Pf growth 48h 3%, Shiga toxin inh -1, CHX counter -2 and Pf growth 96h inconclusive.
For COc1cc(C(=O)O[C@H]2CC(C)=CC[C@@]3(C)CC[C@@](O)(C(C)C)[C@H]23)ccc1O the results were LmPK inhibitor 2%, Pf growth 48h inconclusive, Shiga toxin inh -7, CHX counter -1 and Pf growth 96h inconclusive.
For Cn1c(CNC(=O)C2CCCCC2)cc2ccccc21 the results were LmPK inhibitor -2%, Pf growth 48h 3%, CHX counter 2 and Pf growth 96h 7%.
CCOc1ccc(CN(C(=O)c2cc(=O)c3cc(C)cc(C)c3o2)C2CCS(=O)(=O)C2)cc1 (centres undefined) was read as LmPK inhibitor 7%, Pf growth 48h 3.7µM*, Shiga toxin inh -10, CHX counter -5 and Pf growth 96h 0%.
For Cn1c(=O)c2c(nc(CN3CCN(C(c4ccccc4)c4ccccc4)CC3)n2CC(N)=O)n(C)c1=O the results were LmPK inhibitor 6%, Shiga toxin inh 41, CHX counter -5 and Pf growth 96h inconclusive.
For CC1CCC2(CC1)NC(=O)N(CC(=O)N(Cc1ccccc1)C(C)(C)C)C2=O (centres undefined) the results were Pf growth 48h 19% and Pf growth 96h -1%.
`Cc1ccc(CN(C)C(=O)c2cc(COc3ccc(F)cc3Cl)on2)o1` gave LmPK inhibitor 3%, Pf growth 48h 0.093µM*, Shiga toxin inh 50*, CHX counter 31* and Pf growth 96h 25%.
Cc1cc2nc(-c3ccc(SCC(=O)NC(C)C)nc3)[nH]c2cc1C was read as LmPK inhibitor -2%, Pf growth 48h inconclusive, Shiga toxin inh active, CHX counter 45* and Pf growth 96h -26%.
For O=C(CSc1nnc2c(n1)[nH]c1ccccc12)Nc1cccc(S(=O)(=O)N2CCOCC2)c1 the results were LmPK inhibitor -3%, Pf growth 48h inconclusive, Shiga toxin inh -3, CHX counter -3 and Pf growth 96h 15µM*.
Screening COc1cc(C(C(=O)NC2CCCCC2)N(Cc2cccs2)C(=O)Cc2c[nH]c3ccccc23)cc(OC)c1OC (centres undefined) returned LmPK inhibitor 1%, Pf growth 48h 9.3µM*, Shiga toxin inh -4, CHX counter 0 and Pf growth 96h 8.3µM*.
COc1ccc(NC(=O)c2ccc3c(c2)C(=O)N(CC2CCCO2)C3=O)cc1O (centres undefined) was read as LmPK inhibitor 1%, Pf growth 48h -3%, Shiga toxin inh 3, CHX counter 11 and Pf growth 96h 4%.
